# According to PubChem BioAssay (NCI):
# Compounds without any hit were thinned out: in the full panel of roughly 83,000, 20% have a hit.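 Activity criterion: percent growth below 10, measured after cells in 96-well plates were exposed to a single compound concentration for 48 hours.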 Activity calls are given as the source filed them.
# Tested on: COLO 205 colon
# Assay: NCI-60 one-dose screen, 48 h (100 = growth as untreated, 0 = no growth, -100 = all killed)
# Conditions: 10 µM unless noted
# Protocol: Cells are grown in 96 well plates and exposed to the test compound for 48 hours. Compounds are tested at a single concentration, which is 10^-5 M for most compounds. The reported endpoint is percent growth (GI% or GIPRCNT), where numbers from 0 - 100% represent growth inhibition, and numbers from -100% - 0 represent cell death. For example, a value of 40 represents 60% growth inhibition. A value of 0 means no net growth occurred over the course of the experiment. A value of -40 indicates 40% of cells at the beginning of the experiment died by the end of the experiment. A value of -100 means all cells are dead at the end of the experiment.
# NCI-60 Human Tumor Cell Lines Screen was performed using the standard one-dose NCI protocol, which is described in more detail at https://dtp.cancer.gov/discovery_development/nci-60/default.htm.
# Compounds with GIPRCNT values below 10 were considered active. Activity score was based on GIPRCNT using the following formula: […]
# Score is 0 for GIPRCNT values of 100 or above, 50 for GIPRCNT values of 0, and 100 for GIPRCNT values of -100.
row,SMILES,growth
1,CCN(CC)CCCCCCNc1ccnc2cc(Cl)ccc12,9.2% (active)
2,O=[N+]([O-])c1cc(S(=O)(=O)c2ccc(F)c([N+](=O)[O-])c2)ccc1F,83% (inactive)
3,NC(Cc1ccc(O)cc1)C(=O)N/N=C/c1ccccc1O (stereo not given),123% (inactive)
4,C=C(C)[C@@H]1CC[C@]2(C(=O)N3CCN(C)CC3)CC[C@]3(C)[C@H](CC[C@@H]4[C@@]5(C)C/C(=C/c6ccc(C(F)(F)F)cc6)C(=O)C(C)(C)[C@@H]5CC[C@]43C)[C@@H]12,105% (inactive)
5,Cc1c(C)c2c(c(C)c1NC(=O)CCCCCCC(=O)O)CCC(C)(CCCC(C)CCCC(C)CCCC(C)C)O2 (stereo not given),98.4% (inactive)
6,Nc1c(C(=O)Nc2c(Cl)cccc2Cl)sc2nc3c(cc12)CCCC3,70.3% (inactive)
7,COc1ccc(-c2nc3ccccn3c2-c2nc3ccc(Cl)cc3[nH]2)cc1,110% (inactive)
8,Clc1ccccc1-c1nc(Nc2nc3ccccc3s2)nc(C(Cl)(Cl)Cl)n1,10.9% (inactive)
9,CC1(C)c2ccccc2C(=O)C1(Br)Cc1ccccc1 (stereo not given),97.9% (inactive)
10,Cn1cc(-c2csc(-c3cn(CCNC(=O)OC(C)(C)C)c4ccccc34)n2)c2cccnc21,73.3% (inactive)
11,Cc1ccc(N(CC(=O)Nc2ccc(S(=O)(=O)NC3CCN(C)CC3)cc2)S(=O)(=O)c2ccc(Cl)cc2)cc1,-47.6% (active)
12,COc1cc(-c2cc3cc(O)ccc3oc2=O)cc(OC)c1OC,102% (inactive)
13,Cn1cc(-c2nc(-c3c[nH]c4ncccc34)cs2)c2cc(Cl)ccc21,80.2% (inactive)
14,Brc1ccc2[nH]cc(-c3nc(-c4c[nH]c5ncccc45)cs3)c2c1,18.5% (inactive)
15,COc1ccc(-n2c(/C=C/c3ccc(O)c(OC)c3)cc(/C=C/c3ccc(O)c(OC)c3)nc2=O)cc1,56.8% (inactive)
16,CN(C)c1ccc(-c2ccc(-c3ccc(C(=N)N)c(F)c3)s2)cc1,-74.7% (active)
17,Nc1ccc(Cl)cn1,108% (inactive)
18,Cc1oc(-c2ccccc2Cl)cc1C(=O)Nc1ccc(S(N)(=O)=O)cc1,116% (inactive)
19,C=C(C)[C@@H]1CC[C@]2(C(=O)O)CC[C@]3(C)[C@H](CC[C@@H]4[C@@]5(C)C/C(=C/c6cccc(I)c6)C(=O)C(C)(C)[C@@H]5CC[C@]43C)[C@@H]12,28% (inactive)
20,O=C(c1ccccc1)C(CN1CCOCC1)c1ccccc1 (stereo not given),25.5% (inactive)

row,SMILES,growth
1,CN1CCN(CC#CCn2c3c(c4ccccc42)C[C@]2(C)[C@H]4CC[C@@H]5[C@H]6[C@H]7OC(=O)[C@@]6(CCC7(C)C)CC[C@@]5(C)[C@]4(C)CC[C@H]2C3(C)C)CC1,108% (inactive)
2,COC1=C(Br)C(=O)C(OC)=C(Br)C1=O,110% (inactive)
3,CN(C)CCCCC(C(=O)CBr)(c1ccccc1)c1ccccc1,-76% (active)
4,c1cc(N2CCCC2)c2nc(-c3[nH]ncc3Nc3ncnc4[nH]ccc34)[nH]c2c1,-65.9% (active)
5,Cc1cccc(C)c1NCc1nc(-c2ccccc2)n[nH]1,106% (inactive)
6,Nc1c2c(nc3ccc(Cl)cc13)CC(c1ccc(O)cc1)CC2=O (stereo not given),123% (inactive)
7,COc1ccc(-c2cc(-c3cccs3)n(N=O)c(=O)c2C#N)cc1,119% (inactive)
8,CCc1ccc(-c2ccc(Nc3ccccc3)nn2)cc1S(N)(=O)=O,94.8% (inactive)
9,COc1ccc(C2c3ccccc3NC(=O)N2C2CCN(C)CC2)c(OC)c1 (stereo not given),106% (inactive)
10,Cc1cc(N(CCCNc2ccnc3cc(Cl)ccc23)Cc2ccco2)nc(N2CCN(C)CC2)n1,-21.2% (active)
11,CC1(C)C(=O)/C(=C\c2ccccn2)C[C@]2(C)[C@H]3CC[C@@H]4[C@@H](C(=O)/C=C/c5ccccn5)CC[C@@]4(C)[C@]3(C)CC[C@@H]12,-34.4% (active)
12,Cn1cc(-c2csc(-c3cn(CCCN4CCCCC4)c4ccccc34)n2)c2cccnc21,-80% (active)
13,O=C1C=C(C(O)c2ccc(O)cc2)C(=O)c2ccccc21 (stereo not given),100% (inactive)
14,O=C(/C=C/c1cccc2ccccc12)Nc1ncc(Cc2ccccc2)s1,12.1% (inactive)
15,C=C1C(=O)O[C@H]2[C@H]1CC/C(COC(=O)NCCc1c[nH]c3ccccc13)=C\CC[C@@]1(C)O[C@@H]21,-38.2% (active)
16,NC1=C(C/C(N)=N\O)C(c2ccccc2Cl)c2c(ccc3ccccc23)O1 (stereo not given),118% (inactive)
17,Nc1c(C(=O)Nc2cccc3ccccc23)sc2nc3c(cc12)CCCC3,-3.36% (active)
18,CN(C)CCCC1(c2ccc(F)cc2)OCc2cc(-c3ccc(C(F)(F)F)nc3)ccc21 (stereo not given),60.7% (inactive)
19,NNC(=O)c1nc2ccccc2[nH]1,103% (inactive)
20,CN(C)c1ccc(N=C2C=CC(=O)C=C2)cc1,36.3% (inactive)
